Measured values as given in the supplement of paper PMC6992640.
Structures can show the parent of a compound that is named as a salt. ± gives the standard deviation of the averaged measurements.

Columns and labels:
Test in all cases: cell viability (% of vehicle); higher = less cytotoxic
Conditions in all cases: 10 µM; 72 h
HCI01 = system: HCI01 (cells of a triple-negative basal-like breast cancer xenograft)
HCI03 = system: HCI03 (cells of an ER-positive luminal breast cancer xenograft)
HCI09 = system: HCI09 (cells of a triple-negative luminal androgen receptor type breast cancer xenograft)
HCI11 = system: HCI11 (cells of an ER-positive luminal breast cancer xenograft)
HCI13 = system: HCI13 (cells of an ER-positive luminal breast cancer xenograft)
HCI16 = system: HCI16 (cells of a triple-negative basal-like breast cancer xenograft)
UCD52 = system: UCD52 (cells of a triple-negative basal-like breast cancer xenograft)
WHIM2 = system: WHIM2 (cells of a triple-negative basal-like breast cancer xenograft)
WHIM30 = system: WHIM30 (cells of a triple-negative basal-like breast cancer xenograft)
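Further: PDX cells carrying CMV promoter-driven luciferase, viability read as total photon flux per second by IVIS imaging following D-luciferin, vehicle control 0.1% DMSO.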

Compound | cell viability (HCI01) | cell viability (HCI03) | cell viability (HCI09) | cell viability (HCI11) | cell viability (HCI13) | cell viability (HCI16) | cell viability (UCD52) | cell viability (WHIM2) | cell viability (WHIM30)
Cn1c(=O)c2c(ncn2CC2OCCO2)n(C)c1=O [Doxofylline] | 110 ± 27 | 117 | 95.6 ± 12 | 100 | 82.8 ± 4.8 | 105 | 96.4 ± 3.6 | 102 ± 11 | 100 ± 9
CC(c1cc2ccccc2s1)N(O)C(N)=O (configuration not stated) [Zileuton] | 101 ± 13 | 136 | 105 ± 10 | 101 | 134 ± 24 | 128 | 112 ± 4 | 112 ± 21 | 134 ± 13
Nc1ccn([C@@H]2O[C@H](CO)[C@@H](O)C2(F)F)c(=O)n1 [Gemcitabine HCl] | 96.1 ± 22 | 109 | 93 ± 23 | 103 | 89.6 ± 16 | 107 | 133 ± 24 | 75.7 ± 7.1 | 105 ± 14
Nc1nc(F)nc2c1ncn2C1OC(CO)C(O)C1O (configuration not stated) [Fludarabine] | 131 ± 27 | 134 | 103 ± 10 | 116 | 165 ± 10 | 171 | 105 ± 4 | 106 ± 2 | 121 ± 8.2
CC(=O)N(CC(O)CO)c1c(I)c(C(=O)NCC(O)CO)c(I)c(C(=O)NCC(O)CO)c1I (configuration not stated) [Iohexol] | 117 ± 33 | 116 | 96.5 ± 2.9 | 83.2 | 133 ± 9.7 | 122 | 101 ± 6.7 | 99.2 ± 2.7 | 95.9 ± 8.9
CC(CCC(=O)O)C1CCC2C3C(O)CC4CC(O)CCC4(C)C3CC(O)C12C (configuration not stated) [Cholic acid] | 96 ± 8.2 | 142 | 89.6 ± 7.1 | 87.2 | 109 ± 9.5 | 98.7 | 101.2 ± 0.7 | 96.7 ± 11 | 99.9 ± 11
O=c1nc[nH]c2c1ncn2C1CCC(CO)O1 (configuration not stated) [Didanosine] | 105.3 ± 0.26 | 139 | 95.4 ± 7 | 118 | 99.18 ± 0.8 | 90.8 | 96.8 ± 9.7 | 98.5 ± 22 | 90.6 ± 1.1
CC#CC1(O)CCC2C3CCC4=CC(=O)CCC4=C3C(c3ccc(N(C)C)cc3)CC21C (configuration not stated) [Mifepristone] | 113 ± 13 | 99.2 | 72.6 ± 18 | 73.5 | 47.5 ± 0.63 | 89.3 | 73.3 ± 6.9 | 89.7 ± 2.1 | 93.3 ± 3
COCCOC(=O)C1=C(C)NC(C)=C(C(=O)OC(C)C)C1c1cccc([N+](=O)[O-])c1 (configuration not stated) [Nimodipine] | 136 ± 0.51 | 107 | 128 ± 25 | 115 | 87.6 ± 5.7 | 121 | 114 ± 5.1 | 132 ± 7.9 | 157 ± 28
CCC1C(O)C2C3CCC(C(C)CCC(=O)O)C3(C)CCC2C2(C)CCC(O)CC12 (configuration not stated) [Obeticholic Acid] | 137 ± 53 | 149 | 77.56 ± 0.36 | 112 | 81.8 ± 14 | 145 | 98.9 ± 10 | 120 ± 1.9 | 151 ± 2.4
CCCNC1CCc2nc(N)sc2C1.Cl.Cl.O (configuration not stated) [Pramipexole 2HCl Monohydrate] | 126 ± 3.4 | 131 | 107.2 ± 0.44 | 110 | 97.4 ± 1.9 | 138 | 103 ± 16 | 94.3 ± 11 | 103 ± 4.9
CCC1=C(C)CN(C(=O)NCCc2ccc(S(=O)(=O)NC(=O)NC3CCC(C)CC3)cc2)C1=O (configuration not stated) [Glimepiride] | 158 ± 17 | 123 | 86.6 ± 14 | 147 | 93.2 ± 11 | 158 | 129 ± 3.5 | 105 ± 6.7 | 164.4 ± 0.77
CCCC(CCC)C(=O)[O-].[Na+] [Valproic acid sodium salt (Sodium valproate)] | 190 ± 54 | 154 | 92 ± 18 | 140 | 111 ± 14 | 159 | 158 ± 42 | 105 ± 18 | 192 ± 10
C=CC[N+]1(C2CC3C4CCC5CC(O)C(N6CCOCC6)CC5(C)C4CCC3(C)C2OC(C)=O)CCCC1.[Br-] (configuration not stated) [Rocuronium Bromide] | 100 ± 8.3 | 133 | 103 ± 3.9 | 102 | 115 ± 7.2 | 80.4 | 118 ± 8 | 99.8 ± 22 | 119 ± 7.7
Br.CN(C)CCC[C@]1(c2ccc(F)cc2)OCc2cc(C#N)ccc21 [Citalopram hydrobromide] | 103 ± 25 | 138 | 93.7 ± 14 | 108 | 103 ± 6.7 | 129 | 106 ± 9 | 94.2 ± 24 | 87.9 ± 8.7
CS(=O)(=O)c1ccc(C(=O)Nc2ccc(Cl)c(-c3ccccn3)c2)c(Cl)c1 [GDC-0449 (Vismodegib)] | 109 ± 40 | 94.4 | 69.5 ± 20 | 104 | 105 ± 7.7 | 83.4 | 67.1 ± 1.8 | 111 ± 5.5 | 133 ± 2.4
O=C(C1CCCCC1)N1CC(=O)N2CCc3ccccc3C2C1 (configuration not stated) [Praziquantel] | 99.2 ± 15 | 132 | 94.6 ± 5.6 | 93.1 | 134 ± 17 | 112 | 96.7 ± 4.2 | 94 ± 20 | 114 ± 7.9
COc1ccc(C2CNC(=O)C2)cc1OC1CCCC1 (configuration not stated) [Rolipram] | 130 ± 5.1 | 140 | 85.8 ± 11 | 106 | 175 ± 38 | 112 | 102 ± 18 | 101 ± 13 | 123 ± 19
Cc1cnc(C(=O)NCCc2ccc(S(=O)(=O)NC(=O)NC3CCCCC3)cc2)cn1 [Glipizide] | 104 ± 16 | 128 | 106 ± 16 | 108 | 93.1 ± 1.8 | 99.1 | 83.6 ± 5.6 | 87.2 ± 11 | 138 ± 12

Compound | cell viability (HCI01) | cell viability (HCI03) | cell viability (HCI09) | cell viability (HCI11) | cell viability (HCI13) | cell viability (HCI16) | cell viability (UCD52) | cell viability (WHIM2) | cell viability (WHIM30)
C=C1C(CO)C(O)CC1n1cnc2c(=O)nc(N)[nH]c21.O (configuration not stated) [Entecavir Hydrate] | 110 ± 5.2 | 104 | 91.1 ± 4.7 | 99.5 | 82.7 ± 5.4 | 108 | 103 ± 13 | 81.3 ± 11 | 107 ± 9.8
C.CCN1CC(CCN2CCOCC2)C(c2ccccc2)(c2ccccc2)C1=O.O (configuration not stated) [Doxapram HCl] | 102.9 ± 0.49 | 198 | 81.9 ± 14 | 101 | 91.2 ± 1.9 | 105 | 73.6 ± 5.6 | 82.8 ± 4.2 | 117 ± 11
Cc1c(F)cc(C(=O)NC2CC2)cc1-c1ccc(C(=O)NCC(C)(C)C)cn1 [Losmapimod] | 84 ± 16 | 91.4 | 84.4 ± 21 | 60 | 71 ± 2.2 | 81.6 | 58.1 ± 1.8 | 76.5 ± 16 | 101 ± 6.2
CC12CC3CC(C)(C1)CC(N)(C3)C2.Cl [Memantine hydrochloride] | 88.8 ± 14 | 146 | 104 ± 13 | 99.3 | 116 ± 3.6 | 98.2 | 92.37 ± 0.13 | 88.1 ± 15 | 156 ± 21
N.N.[Cl][Pt+2][Cl] [Cisplatin] | 114 ± 0.99 | 124 | 64 ± 66 | 119 | 66.6 ± 27 | 117 | 99.9 ± 11 | 117 ± 18 | 133 ± 14
NCC1OC(OC2C(N)CC(N)C(OC3OC(CO)C(O)C(N)C3O)C2O)C(N)CC1O (configuration not stated) [Tobramycin] | 112 ± 23 | 124 | 98.5 ± 5.4 | 83.1 | 58 ± 9.4 | 88 | 85.3 ± 6.8 | 122 ± 32 | 123 ± 5.3
CCCN1CCCCC1C(=O)Nc1c(C)cccc1C.Cl (configuration not stated) [Ropivacaine HCl] | 98.4 ± 14 | 128 | 96 ± 5.6 | 86 | 96.2 ± 3.2 | 121 | 90.97 ± 0.57 | 92.8 ± 8.5 | 97.5 ± 4.7
CC12C=CC(=O)C=C1CCC1C2C(=O)CC2(C)C1CCC2(O)C(=O)CO (configuration not stated) [Prednisone] | 71.1 ± 46 | 93.9 | 118 ± 37 | 98.9 | 165 ± 8.5 | 138 | 103 ± 3.1 | 92.6 ± 38 | 130 ± 13
Nc1nc(=O)c2c(CCc3ccc(C(=O)NC(CCC(=O)O)C(=O)O)cc3)c[nH]c2[nH]1.O.[Na+] (configuration not stated) [Pemetrexed disodium hemipenta hydrate] | 97.24 ± 0.52 | 95.8 | 93.8 ± 24 | 91.3 | 90 ± 7.8 | 69.3 | 95.4 ± 1.8 | 90.47 ± 0.25 | 119 ± 36
Cc1nnc(SCC2=C(C(=O)[O-])N3C(=O)[C@@H](NC(=O)Cn4cnnn4)[C@H]3SC2)s1.[Na+] [Cefazolin (sodium salt)] | 115 ± 6.6 | 131 | 97.4 ± 9.4 | 85.9 | 125 ± 18 | 126 | 119 ± 12 | 104 ± 6 | 129 ± 8.7
CCC1OC(=O)CC(O)C(C)C(OC2OC(C)C(O)C(N(C)C)C2O)C(CCN2CC(C)CC(C)C2)CC(C)C(=O)C=CC(C)=CC1COC1OC(C)C(O)C(OC)C1OC (configuration not stated) [Tilmicosin] | 89.4 ± 32 | 116 | 82 ± 4.8 | 80.9 | 99.5 ± 6.4 | 102 | 77.7 ± 9.9 | 84.1 ± 3.9 | 97 ± 10
CN(Cc1cnc2nc(N)nc(N)c2n1)c1ccc(C(=O)NC(CCC(=O)O)C(=O)O)cc1 (configuration not stated) [Methotrexate] | 101 ± 8.6 | 115 | 91.1 ± 13 | 113 | 104 ± 7.5 | 93.4 | 89.1 ± 8.7 | 101 ± 2.1 | 94.9 ± 13
CCCc1nn(C)c2c(=O)nc(-c3cc(S(=O)(=O)N4CCN(C)CC4)ccc3OCC)[nH]c12 [Sildenafil] | 83.6 ± 6.4 | 101 | 82.8 ± 18 | 73.3 | 73.7 ± 3.3 | 103 | 82.8 ± 2.1 | 92.4 ± 1 | 105.82 ± 0.018
CCN(CCO)CCCC(C)Nc1ccnc2cc(Cl)ccc12.O=S(=O)(O)O (configuration not stated) [Hydroxychloroquine Sulfate] | 71.8 ± 4.6 | 96.6 | 72.2 ± 1.6 | 81.8 | 84.4 ± 8.1 | 86.5 | 71.4 ± 3.8 | 70.8 ± 2.9 | 101.7 ± 0.69
CC12CCC(O)CC1=CCC1C2CCC2(C)C(n3cnc4ccccc43)=CCC12 (configuration not stated) | 119 ± 15 | 58.2 | 54.3 ± 41 | 76.2 | 103 ± 7.5 | 96.3 | 83.2 ± 4.1 | 118 ± 18 | 93.6 ± 13
COc1ccc(CC2c3cc(OC)c(OC)cc3CC[N+]2(C)CCC(=O)OCCCCCOC(=O)CC[N+]2(C)CCc3cc(OC)c(OC)cc3C2Cc2ccc(OC)c(OC)c2)cc1OC.O=S(=O)([O-])c1ccccc1.O=S(=O)([O-])c1ccccc1 (configuration not stated) [Atracurium Besylate] | 187 ± 100 | 110 | 87.1 ± 58 | 81 | 80.1 ± 19 | 145 | 126 ± 2.7 | 71.5 ± 12 | 97.1 ± 7
Cc1ccc(NC(=O)c2ccc(CN3CCN(C)CC3)cc2)cc1Nc1nccc(-c2cccnc2)n1 [Imatinib (STI571)] | 87.1 ± 42 | 156 | 86.31 ± 0.75 | 89.4 | 108 ± 5.6 | 98.9 | 89.2 ± 1.7 | 91.7 ± 19 | 104 ± 12
Cc1cn(-c2cc(/N=C(\O)c3ccc(C)c(Nc4nccc(-c5cnccn5)n4)c3)cc(C(F)(F)F)c2)cn1 [Radotinib(IY-5511)] | 89.5 ± 3.2 | 142 | 92.6 ± 13 | 92.9 | 80.9 ± 9.7 | 107 | 102 ± 10 | 100 ± 12 | 104 ± 27
COc1ccc(CC2c3cc(OC)c(OC)cc3CC[N+]2(C)CCC(=O)OCCCCCOC(=O)CC[N+]2(C)CCc3cc(OC)c(OC)cc3C2Cc2ccc(OC)c(OC)c2)cc1OC.O=S(=O)([O-])c1ccccc1.O=S(=O)([O-])c1ccccc1 (configuration not stated) [Cisatracurium Besylate] | 177 ± 73 | 129 | 102 ± 17 | 109 | 80.4 ± 3.9 | 129 | 119 ± 6.3 | 65.1 ± 7.3 | 120 ± 7
